# Compound activity (PubChem BioAssay)
# Pf growth 96h: inhibits malaria parasite growth, 96 h; P. falciparum luciferase reporter growth, 96 h; Potency, µM (doses to about 28.7 µM), most hits filed as inhibitors; 320,000 tested, 6.9% active
#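 Compounds incubated with erythrocytes infected by luciferase-expressing P. falciparum (2% hematocrit, 0.05% parasitemia final) for 96 hours, 37 C in 5% CO2. Growth inhibition scored as decreased luciferase luminescence.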
# MARV entry inh: inhibitors of Marburg virus binding or cell entry. Marburg virus pseudotyped entry inhibition, cell reporter. Potency, µM (series often up to 37.8 µM), most hits filed as inhibitors. 300,000 tested, 1.8% active. AID 540276; calls by dose curve; tested in HEK293 cells
# HCMV inh: human cytomegalovirus inhibition; HFF cells, HCMV-luciferase reporter, 72 h; hits give low values; AID 1259415; activity change, negative = inhibition, % at 57.5 µM; 410,000 tested, 4.5% active; in the data active = activity change below about -60%; inconclusive = no clear call, values can overlap the other calls; inactive = above about -39%
#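 HFF cells seeded 16 h at 37C, treated with compounds, infected with luciferase-reporter HCMV at MOI 1 PFU/cell; luciferase read at 72 h post infection, normalized to buffer-only and Salinomycin controls.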
# HCV inh: blocks hepatitis C virus | Huh7.5.1 HCVcc-Cre infection, luciferase reporter, 44 h | Potency, µM (top dose mostly 41.8 µM), hits mostly inhibitors | 340,000 tested, 3.4% active | AID 651820
#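 Cells seeded at 1,000/well and cultured 4 h, then compounds added followed by HCVcc-Cre virus (~0.5 moi). After 44 h further culture, luciferase substrate was added, plates held 15 min at room temperature, and luminescence read for 15 sec.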
# LASV entry inh: Lassa virus entry inhibition | Lassa virus pseudotype entry inhibition, cell reporter | Potency, µM (doses to about 37.9 µM), most hits filed as inhibitors | 300,000 tested, 1.2% active | AID 540256; calls by dose curve; tested in HEK293 cells; note: nearly all actives have a fitted effect of over 50% in size
# Pf growth 48h: inhibits P. falciparum growth in the first generation, 48 h | 310,000 tested, 5.9% active | Potency, µM (titrated, usually from 28.7 µM), most hits filed as inhibitors | P. falciparum luciferase growth in erythrocytes, 48 h | AID 504832
#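 In quantitative HTS format, infected erythrocytes bearing luciferase-reporter parasites were treated for a single generation at 37 C. Luminescence after adding detection reagent served as the growth measure.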
# A number is an active result; n = inactive; u = inconclusive; x = no result given. Compounds with a hit are over-represented: about 14% of the library has one in this group of screens. Unless noted, calls come from the whole dose curve; as a rule, active = well fitted inhibition curve with a large enough effect; inconclusive = small, poorly fitted or top-dose-only effect, or another doubt; inactive = no such curve, though single readings can be large or run the other way.
SMILES,Pf growth 96h,MARV entry inh,HCMV inh,HCV inh,LASV entry inh,Pf growth 48h
Oc1ccc(Cl)cc1CNCC1CCCCC1,12µM,x,n,n,x,1.9µM
COc1ccc(NC(=O)CCOc2ccccc2C)cc1S(=O)(=O)N1CCCCC1,u,u,u,11µM,u,12µM
CCCc1nc2c(=O)[nH]c3ccccc3c2o1,n,n,n,n,n,u
CC1CCN(c2nc3ccccc3nc2C(C#N)C(=O)OC2CCCCC2)CC1 (stereo not drawn),u,n,x,n,n,n
CCOC(=O)N1CCN(C(=O)COc2cccc3c2CCN(Cc2ccc(F)cc2)C3=O)CC1,u,u,-66.7,u,n,n
COc1ccc(OC)c(C(=O)CN2C(=O)C(=O)N(C3CCCC3)C2=O)c1,x,n,n,n,n,x
CCN(CC)CCCNC(=O)CSc1nc2nc(C)c(Cc3c(F)cccc3Cl)c(C)n2n1,x,u,n,x,n,x
Cc1ccc(C)c(N=C2NC(=O)CS2)c1,n,n,n,n,n,n
c1ccc(-c2csc(Nc3ccc4c(c3)OCCO4)n2)cc1,n,u,n,n,10µM,n
C[C@H](CO)N1C[C@H](C)[C@@H](CN(C)C(=O)Nc2ccc3c(c2)OCO3)Oc2c(NC(=O)Nc3ccc4c(c3)OCO4)cccc2C1=O,x,x,n,u,x,x
C[C@H]1[C@@H](NS(=O)(=O)c2ccc3ccccc3c2)CC[C@@]23CCCN2C(=O)CCC[C@@H]13,x,x,n,x,x,x
O=C(CC1CC1)Nc1ccc2c(c1)[C@@H]1C[C@H](CC(=O)NC3CCCC3)O[C@@H](CO)[C@@H]1O2,x,x,n,x,x,x
Cc1cc(C)n(-c2nc(NCC(C)O)c3c4c(sc3n2)COC(C)(C)C4)n1 (stereo not drawn),u,u,n,n,n,u
CCC(=O)N1CCCC(C)(C(=O)Nc2ccc(OC(F)F)cc2)C1 (stereo not drawn),x,x,n,x,x,x
CC(C)(C)S(=O)(=O)N1Cc2cc(CO)ccc2[C@H]1CCO,x,x,n,x,x,x
O=C(CCl)Nc1cc(-c2ccccc2)nn1-c1ccccc1,6.57µM,5.17µM,-87.3,14.1µM,u,x
O=C(CN(Cc1ccccc1)S(=O)(=O)c1ccc(Br)cc1)NCC1CCCO1 (stereo not drawn),n,n,n,n,n,n
CC(=O)c1cccc(-c2cnc3c(NC=O)cc(-c4ccc(C(=O)N5CCOCC5)cc4)cn23)c1,x,x,n,x,x,x
C[C@@H]1CC=C[C@H]2[C@H]1C(=O)N(Cc1ccccc1)[C@H]2c1ccc(F)c(-c2ccc(N(C)C)cc2)c1,12µM,x,n,n,x,u
Cc1cccc(NC(=O)c2oc3ccc(S(=O)(=O)N4CCOCC4)cc3c2C)c1C,n,u,n,10µM,u,4.65µM
Cc1ccc(S(=O)(=O)Nc2ccc3c(c2)c2c(n3S(=O)(=O)c3ccc(C)cc3)CCCC2=O)cc1,n,u,n,u,u,u
COc1ccc2c3c1OC1C(=O)CC[C@@]4(O)[C@@H](C2)N(C)CC[C@]314 (stereo partly drawn),x,x,-80.1,u,x,x
CC(=O)N1CCOc2ccc(S(=O)(=O)N3CCC(C(=O)Nc4ccc(F)cc4)CC3)cc21,14.7µM,n,n,u,n,u
CNC(=S)N(C)/N=C1/C(=O)N(Cc2c(Cl)cccc2Cl)c2ccccc21,u,u,n,13µM,u,u
COc1ccc(NC(=O)c2ccc(NC3=NC4CS(=O)(=O)CC4S3)cc2)cc1 (stereo not drawn),10µM,x,n,n,x,n
SMILES,Pf growth 96h,MARV entry inh,HCMV inh,HCV inh,LASV entry inh,Pf growth 48h
CC(C(=O)N1CCc2ccccc21)N1CCc2ccccc2C1 (stereo not drawn),9.3µM,n,n,n,n,u
CC(=O)N1CCC2(CC1)OC(=O)C(C)=C2C(=O)Nc1cc(C)ccc1C,x,x,u,x,n,x
CN(Cc1ccccc1Cl)C(=O)C1CC(=O)N(c2ccc3c(c2)OCCO3)C1 (stereo not drawn),n,n,n,n,n,n
CN(C)c1cccc(C(=O)Nc2cc(C(F)(F)F)ccc2-n2cnc3ccccc32)c1,u,n,n,n,n,11.7µM
CCc1cc(-c2cnnn2CCc2c[nH]c3ccccc23)ccc1-c1cn(CC(C)C)nn1,x,x,n,x,7.9µM,x
Cc1ccc2cc(CN(CC3CCCO3)C(=S)Nc3ccccc3)c(=O)[nH]c2c1C (stereo not drawn),n,u,-62,u,u,10µM
O=C(NCCCN1CCCC1)c1ccc2c(c1)N(Cc1cccc(Cl)c1)C(=O)c1ccccc1S2=O (stereo not drawn),n,x,n,u,x,3.3µM
